# Compounds with a hit are over-represented: about 1.4% of the library has one in this group of screens.
# CFTR F508del cor – CFTR F508del correction in bronchial cells | CFBE cells, YFP halide quenching; stimulated with forskolin plus potentiator P3; % fluorescence drop versus neutral controls | activity (quench increase), % at 7.58 µM | 350,000 tested, 0.36% active | AID 720511;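 active means mean added fluorescence quench of at least 8% versus neutral control, with both replicates also reaching 8%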;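 further: cells transiently co-express mutant CFTR-F508del with the halide-sensitive YFP; corrector assay measuring rescue of mutant channel to the surface after 24 h compound exposure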
# C2C12 statin – suppressors of simvastatin-induced myotoxicity in C2C12 myotubes; rescue of ATP level, % at 7.49 µM; ATP luminescence, 48 h; scaled: DMSO 0, geranylgeraniol control 100; 330,000 tested, 0.78% active;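 active means mean ATP rescue above about 67%, or every replicate alone reaching that limit, limit read from the data, passing the limit was not always enough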;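 further: myotubes were challenged with 10 µM simvastatin during compound exposure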
# ARNT TACC3 PPI – disrupts binding between human ARNT and TACC3; Q9Y6A5; AlphaScreen His-ARNT PAS-B/GST-TACC3 binding, luminescence; TACC3 fragment carries E629A point mutation; inhibition, % at 9.99 µM; 390,000 tested, 0.66% active;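 active means mean inhibition of replicates at least 50% and at least half of replicates each reaching 50%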;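 further: 0% = complete ARNT plus TACC3 wells and 100% = ARNT alone without TACC3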
# PglD inh – inhibitors of Campylobacter jejuni PglD acetyltransferase. purified PglD enzyme, DTNB colorimetric CoA detection. inhibition, % at 12.5 µM. 360,000 tested, 0.098% active. AID 602405; in the data active means inhibition above about 16%, passing the limit was not always enough
# * marks the source's active call; other numbers are inactive results; · = no result given.
SMILES,CFTR F508del cor,C2C12 statin,ARNT TACC3 PPI,PglD inh
CC(C)CC#Cc1ccc([C@@H]2[C@@H](CO)N3CCCCN(C(=O)NC4CCCC4)C[C@H]23)cc1,9.8*,-67,0,6
COc1cccc(/C=N/Nc2cc(N3CCOCC3)ncn2)c1O,5,11,49*,-1
CCC1(C)Cc2c(sc3nc(NN)n(C)c(=O)c23)CO1 (configuration not stated),·,144*,·,-1
COc1cc2c(cc1OC)-c1cc(Nc3ccc(N(C)C)cc3)nc(=O)n1CC2,3,·,45*,·
Oc1ccccc1N=N/C(=N/Nc1ccccc1O)c1ccccc1,1,10,5,-2
O=C(NCCOc1ccccc1)c1cc([N+](=O)[O-])ccc1N1CCOCC1,12*,-40,1,-1
O=C1OCCN1N1CCOC1=O,0,113*,-11,-4
CCOC(=O)c1c(N)c(C#N)c2n1CCCC2,·,113*,1,-5
O=C(COC(=O)c1ccco1)Nc1nnc(-c2ccccc2)o1,0,-2,60*,·
COCC(=O)Nc1ccc2c(c1)C(=O)N(C)[C@@H]1CC[C@H](CC(=O)NCc3ccccc3Cl)O[C@@H]1CO2,1,0,-2,4
COc1ccc(N2CCN(C(c3cc4cc(C)ccc4[nH]c3=O)c3nnnn3Cc3ccccc3)CC2)cc1 (configuration not stated),·,75*,-9,0
COc1cccc(C(C[N+](=O)[O-])c2c(C)[nH]n(-c3ccccc3)c2=O)c1 (configuration not stated),-2,-2,20,3
O=C(NCc1ccccc1)C(c1ccncc1)n1c(=O)c(-c2cc3ccccc3[nH]2)nc2ccccc21 (configuration not stated),-1,·,·,·
Cc1noc(C)c1S(=O)(=O)Nc1ccc2c(c1)C(=O)N([C@H](C)CO)C[C@H](C)[C@H](CN(C)S(=O)(=O)c1ccccc1)OCCCC[C@H](C)O2,-2,·,-5,1
CN1C(=O)c2cc(NC(=O)c3ccc(F)c(F)c3)ccc2OC[C@@H]2O[C@H](CC(=O)N[C@H]3CCN(Cc4ccccc4)C3)CC[C@@H]21,·,14,3,-4
CCOCCN1CCN(c2c(CC)c(C)nc3cc(-c4cc(OC)cc(OC)c4)nn23)CC1,·,99*,6,1
O=C(N[C@H]1CC[C@@H](CCNS(=O)(=O)c2ccc(F)cc2)O[C@@H]1CO)C1CCOCC1,-2,0,-1,0
O=C(Nc1nnc(-c2ccccc2Cl)o1)c1cccnc1,·,43,54*,·
Oc1cccc(/C=N/NC(=S)NCCN2CCOCC2)c1O,1,13,69*,·
CCOc1ccccc1NC(=O)CC1SC(=N)N(c2ccccc2)C1=O (configuration not stated),15*,·,·,·
C[C@@H]1CN([C@@H](C)CO)S(=O)(=O)c2ccc(C3=CCCCC3)cc2O[C@@H]1CN(C)C,0,25,·,·
C[C@@H]1CN([C@@H](C)CO)C(=O)c2cccc(NC(=O)C3CCCCC3)c2O[C@@H]1CN(C)Cc1ccc2c(c1)OCO2,2,0,0,0
C[C@H](CO)N1C[C@H](C)[C@@H](CN(C)Cc2ccc(Oc3ccccc3)cc2)Oc2ccc(NC(=O)CCC(F)(F)F)cc2CC1=O,-2,93*,4,-2
Cc1noc(C)c1NC(=O)Nc1ccc2c(c1)CC(=O)N([C@H](C)CO)C[C@H](C)[C@@H](CN(C)Cc1ccc(Oc3ccccc3)cc1)O2,1,103*,13,-4
COCC(=O)N1CC2(C1)[C@@H](c1ccc(-c3ccc(F)cc3)cc1)[C@@H](CO)N2C(=O)C1CC1,-3,·,·,·
SMILES,CFTR F508del cor,C2C12 statin,ARNT TACC3 PPI,PglD inh
CCCNC(=O)N1CC2(CCN(Cc3cccc(OC)c3)CC2)c2c([nH]c3cc(OC)ccc23)[C@@H]1CO,3,·,·,·
COC(=O)[C@H]1[C@H]2C[C@@H]3c4[nH]c5cc(OC)ccc5c4CCN3C[C@H]2C[C@@H](OC(=O)c2cc(OC)c(OC)c(OC)c2)[C@@H]1OC,0,8,8,-3
COc1ccc(-c2cc(C(F)(F)F)nc(SCCC(=O)Nc3cc(C)on3)n2)cc1,·,·,-3,-1
COc1ccc(N2C(=O)c3ccc(NC(C)=O)cc3C2=O)cc1,·,-17,-2,-8
CCCC(=O)Nc1ccc2c(c1)nc(CN1CCN(C(C)=O)CC1)n2C,·,119*,-2,4
OC[C@@H]1CN(Cc2ccc(-c3ccccc3)cc2)C[C@H](n2cnc3c(NC4CC4)ncnc32)O1,8.6*,2,·,2
O=C(N[C@H]1CC[C@@H](CC(=O)N2CCOCC2)O[C@@H]1CO)c1ccc2c(c1)OCO2,1,3,-3,1
COCc1nc2ccccc2n1Cc1ccc(Br)cc1,·,79*,-7,12
Cc1noc(C)c1COc1ccc(C(=O)N2CCN(S(=O)(=O)c3ccc(F)cc3)CC2)cc1,26*,7,·,-4
O=C(CSc1nnc(-c2ccncc2)o1)Nc1ccccc1Cl,·,2,-4,-3
O=C(c1ccc(F)cc1)N1CCCCN2[C@H](CO)[C@H](c3ccc(-c4ccc(F)cc4)cc3)[C@@H]2C1,2,·,13,-5
C[C@H](N)c1nnc(SCC(=O)c2ccc(Cl)cc2)o1,·,119*,15,0
C/C(=N\NC(=O)c1cccc2ccccc12)c1cccnc1,0,1,1,0
CCCn1c(-c2cccnc2Cl)nc2cc(Cl)c(Cl)cc21,2,72*,-12,4
O=C(O)c1ccnc(C(=O)O)c1,·,·,57*,·
CC(C)(C)NC(=O)CCN(/N=C/c1ccc([N+](=O)[O-])o1)C1=NS(=O)(=O)c2ccccc21,·,·,79*,-21
COc1ccc(NC(=O)c2nc(C)c(C3(C)CC(c4ccccc4)=NO3)s2)cc1 (configuration not stated),14*,15,0,-2
Cc1cc2ncn(/N=C/c3ccc(-c4ccccc4)o3)c2cc1C,·,146*,1,4
COc1cccc(/C=N/Nc2nnc(C)n2N)c1O,-5,-34,58*,0
Cc1ccc(NC(=O)CN(C)CC(=O)Nc2c(C)cccc2C)c(Br)c1,·,97*,-12,2
CN1CCN(C(c2ccc(Cl)cc2)c2cc(Cl)c3cccnc3c2O)CC1 (configuration not stated),-1,-90,12,-3
Cc1nc2c3ccccc3nc(SCC(=O)c3ccc(Cl)cc3)n2n1,·,-3,-8,-7
Cc1ccc(CSc2ccc3nnc(-c4ccccn4)n3n2)cc1,1,·,11,·
O=C(O)CN(CC(=O)O)CC(=O)O,-1,4,65*,-3
COC(=O)c1ccc(NC(=O)CSc2n[nH]c(-c3ccncc3)n2)cc1,·,77*,-2,1
CC(=O)N1C=CN(C(C)=O)C(c2cn(C)c3ccccc23)C1c1cn(C)c2ccccc12 (configuration not stated),·,115*,1,1
COc1ccc([N+](=O)[O-])cc1/C=N/NC(=O)CNC(=O)C(c1ccccc1)c1ccccc1,·,·,-10,4
